Measurements: PubChem BioAssay (NCATS)
Inconclusive results are not listed. Active and inactive are the calls of the source. Calls follow the shape of the dose curve; as a rule, active = well fitted inhibition curve with a large enough effect; inconclusive = small, poorly fitted or top-dose-only effect; inactive = flat fitted curve, though single readings scatter.

What was measured:
Assay in all cases: qHTS profiling for inhibitors of Plasmodium falciparum proliferation (AID 504749); also: nearly all actives have a fitted effect of over 60% in size
Settings in all cases: P. falciparum in erythrocytes, SYBR Green DNA, 72 h; series mostly up to 28.7 µM
[1] = test system: 3D7
Outline: (§1)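 SYBR Green fluorescence of parasite DNA, read after lysis and overnight dark incubation, measured growth over 72 h in erythrocyte culture at 0.3% parasitemia and 2.5% hematocrit. Data normalised to DMSO and 0.29 uM artemisinin, with plate-drift correction.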

[2] = test system: 7G8
Outline: as §1

[3] = test system: AS120
Outline: as §1

[4] = test system: ATS189
Outline: as §1

[5] = test system: CP185
Outline: as §1

[6] = test system: CP191
Outline: as §1

[7] = test system: CP192
Outline: as §1

[8] = test system: CP194
Outline: as §1

[9] = test system: CP201
Outline: as §1

[10] = test system: CP237
Outline: as §1

[11] = test system: CP247
Outline: as §1

[12] = test system: CP291
Outline: as §1

[13] = test system: CP305
Outline: as §1

[14] = test system: DIV30
Outline: as §1

[15] = test system: GB4
Outline: as §1

[16] = test system: HB3
Outline: as §1

[17] = test system: P94_40
Outline: as §1

[18] = test system: PC49
Outline: as §1

[19] = test system: TAB109
Outline: as §1

[20] = test system: TAB113
Outline: as §1

Measured: Potency

CN=C(N)NCCCC(N)C(=O)O (stereo not given)
inactive: all assays above
